The list is not random: actives were taken first. Their share in the collection is about 8.8%.
Lamin A splicing: qHTS Assay for Modulators of Lamin A Splicing; hit rate 0.01% among 200,000; AID 1487, 2009; Potency, µM (doses to about 46.1 µM), inactives show at the top dose ratio change, negative = inhibition, most hits filed as inhibitors; HeLa LMNA splicing GFP/RFP minigene ratio, 48 h; active = well fitted inhibition curve with a large enough effect in the signal ratio, with a control signal flat, not every such curve was filed as active; inconclusive = small, poorly fitted or top-dose-only effect, or effect the other way, or a change in a side signal; the % refers to the signal ratio; note: % is set by controls: 0 for no effect and ±100 for the full control effect
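Read-out is the ratio of GFP to DsRed2 object intensity, acquired by 488 nm laser-scanning cytometry on HeLa lamin A-EGFP minigene reporter cells. Compound incubation 48 hrs at 37 °C in Opti-MEM with 2% FBS; DMSO 0.5% final.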
HPGD block: qHTS Assay for Inhibitors of HPGD (15-Hydroxyprostaglandin Dehydrogenase); hit rate 4.3% among 150,000; AID 894, 2007; 15-hydroxyprostaglandin dehydrogenase [NAD(+)] (Homo sapiens), P15428; Potency, µM, for the others: top-dose activity change, negative = inhibition, usual class: inhibitors; purified HPGD, NADH fluorescence kinetic, PGE2 substrate; active = well fitted inhibition curve with a large enough effect, not every such curve was filed as active; inconclusive = small, poorly fitted or top-dose-only effect, or another doubt; inactive = no such curve, though single readings can be large or run the other way; note: % is set by controls: 0 for no effect and ±100 for the full control effect
Target sequence (P15428 whole entry, looked up): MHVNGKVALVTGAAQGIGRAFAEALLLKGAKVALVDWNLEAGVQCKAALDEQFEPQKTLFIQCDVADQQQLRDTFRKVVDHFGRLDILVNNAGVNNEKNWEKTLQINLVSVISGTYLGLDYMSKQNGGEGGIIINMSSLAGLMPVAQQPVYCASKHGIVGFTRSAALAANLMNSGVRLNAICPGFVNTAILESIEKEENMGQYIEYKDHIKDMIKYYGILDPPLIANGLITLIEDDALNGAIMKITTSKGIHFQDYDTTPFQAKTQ
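20 nM HPGD preincubated 15 min at room temperature with compound in 50 mM Tris-HCl pH 8, 0.01% Tween 20. Started with 1 mM NAD+ and 30 uM prostaglandin E2; NADH fluorescence (360/450 nm) read 5 times over 30-s intervals, last minus first.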
HTT aggregate: qHTS Multiplex Assay to Identify Dual Action Probes in a Cell Model of Huntington: Aggregate Formation (GFP). hit rate 1.1% among 220,000. Potency, µM (series often up to 46.1 µM), for inactives: top-dose activity change, negative = inhibition, most hits filed as inhibitors. AID 1688, 2009. PC12 HttQ103-GFP aggregates, Acumen cytometry, 40 h; note: % is set by controls: 0 for no effect and ±100 for the full control effect; nearly all actives have a fitted effect of over 60% in size
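Using laser scanning cytometry, GFP-positive aggregates were counted after lysis of PC12 cells induced with 100 nM tebufenozide to express HTT exon 1 Q103–GFP. Compounds were tested in titration.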
ALDH1A1 block: qHTS Assay for Inhibitors of Aldehyde Dehydrogenase 1 (ALDH1A1); Potency, µM (top dose mostly 75.3 µM), for inactives: at the top dose activity, negative = inhibition, hits mostly inhibitors; hit rate 7.3% among 220,000; Purified ALDH1A1, NADH fluorescence, propionaldehyde substrate; Aldehyde dehydrogenase 1A1 (Homo sapiens), P00352; AID 1030, 2008; active = well fitted inhibition curve with a large enough effect, not every such curve was filed as active; inconclusive = small, poorly fitted or top-dose-only effect, or another doubt; inactive = no such curve, though single readings can be large or run the other way;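 note: plate controls were no enzyme wells and a reference inhibitor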
Target sequence (P00352 whole entry, looked up): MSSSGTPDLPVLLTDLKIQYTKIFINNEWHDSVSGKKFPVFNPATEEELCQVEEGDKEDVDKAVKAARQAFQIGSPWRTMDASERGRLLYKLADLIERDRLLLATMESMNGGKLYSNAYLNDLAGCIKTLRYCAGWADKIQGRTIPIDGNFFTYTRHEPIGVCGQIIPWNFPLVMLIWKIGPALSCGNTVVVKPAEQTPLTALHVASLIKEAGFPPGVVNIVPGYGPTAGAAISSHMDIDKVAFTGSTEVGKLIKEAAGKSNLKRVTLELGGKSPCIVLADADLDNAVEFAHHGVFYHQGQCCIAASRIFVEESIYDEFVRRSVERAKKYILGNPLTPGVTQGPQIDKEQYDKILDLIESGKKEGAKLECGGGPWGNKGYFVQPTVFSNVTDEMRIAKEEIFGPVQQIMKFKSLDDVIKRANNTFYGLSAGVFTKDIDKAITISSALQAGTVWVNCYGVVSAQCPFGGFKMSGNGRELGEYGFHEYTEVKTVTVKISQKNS
HTT ATP protect: qHTS Multiplex Assay to Identify Dual Action Probes in a Cell Model of Huntington: Cytoprotection (ATP) | AID 1471, 2008 | PC12 HTT-Q103 induced, cytoprotection, ATP luminescence, 40 h | hit rate 0.14% among 230,000 | Potency, µM (titrated, usually from 56.4 µM), without a hit: cytoprotection (ATP increase), hits mostly activators; note: % of control where 0% means no effect; nearly all actives have a fitted effect of over 45% in size
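Rat PC12, Q103 Htt exon1-GFP fusion, ecdysone promoter; tebufenozide inducer 100 nM final; compound titration; qHTS, 1500 cells/well; ATPlite luminescent read.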
Active calls of the source: *; ? = inconclusive; / = no result given; [ ] = dose if it differs, or a comment. Unless noted, calls come from the whole dose curve; as a rule, active = well fitted curve in the direction sought with a large enough effect; inconclusive = small, poorly fitted or top-dose-only effect, or another doubt; inactive = no such curve, though single readings can be large; an effect the other way counts as inactive or inconclusive. Potency is the fitted concentration of half-maximal effect.

SMILES	Lamin A splicing	HPGD block	HTT aggregate	ALDH1A1 block	HTT ATP protect
COCC1=C2c3ccccc3[C@H](C[N+](=O)[O-])C(C(=O)OC)(C(=O)OC)C[C@@H]2n2c(=O)n(-c3ccccc3)c(=O)n2C1	/	-8.6%	/	-10.2%	22.4%
CCCc1nn2c(=O)cc(COC(=O)c3ccccc3NC(=O)c3ccc(OCC)cc3)nc2s1	6.3%[46 µM]	/	/	/	/
COC(=O)c1ccc(NC(=O)CSc2ccccn2)cc1	-2.3%	11.2µM*	7.2%	?	-1.4%
O=C1C2C(C(=O)N1Cc1ccco1)C1C=CC2C12CC2 (stereo unspecified)	6.5%	-7.1%	9.6%	12.6µM*	-6.0%
CN(C)S(=O)(=O)c1ccc(Oc2ccccc2)cc1	?	-11.0%	-42.3%	13.3%	-14.5%[0.074 µM]
O=C(NCCc1ccc(Cl)cc1)Nc1cccc(Cl)c1	?	-7.5%	8.91µM*	-2.9%	-83.1%
CC1(C)C(=O)C(c2ccccc2)=C2CN3C(=O)N(CCc4ccccc4)C(=O)C3(Cc3ccccc3)C=C21 (stereo unspecified)	/	-16.6%	/	-29.3%	-1.4%
Cc1nc2ccccn2c(=O)c1NC(=O)c1ccccc1Cl	-7.6%[46 µM]	/	/	/	/
CCOc1ccc(N2C(=O)CC(NCCc3c[nH]c4ccccc34)C2=O)cc1 (stereo unspecified)	/	/	11.2%	11.2µM*	-41.1%
COc1cc(Nc2ccccc2Cl)c([N+](=O)[O-])nc1[N+](=O)[O-]	27.6%	25.1µM*	25.5%[9.22 µM]	7.8%	-50.1%
O=C(Cc1cccs1)NCc1ccccc1F	11.2%	25.1µM*	9.0%	0.1%	9.4%[1.9 µM]
C=Cc1ccc(Cn2nc(-c3ccc(C)c(S(=O)(=O)N(CC)CC)c3)ccc2=O)cc1	3.7%[46 µM]	/	/	/	/
O=C(c1ccncc1)N1CCC[C@@]2(CCN(c3cccc(-c4ccccc4)c3)C2)C1	/	-12.7%	/	?	2.2%
CCN(CC)c1ccc(NC(=O)c2cc(OC)cc(OC)c2)c(C)c1	?	-6.8%	3.16µM*	-1.7%	-112.7%[0.074 µM]
Cc1[nH]n(-c2ncc(-c3ccc(Cl)cc3)s2)c(=O)c1C(c1ccc(Cl)cc1)C(C#N)C#N (stereo unspecified)	?	10µM*	?	?	-8.0%[10 µM]
CCCCNC(=O)c1ccc2c(c1)ncn2C1CCCCC1	-12.6%	22.4µM*	-14.5%	-3.3%	9.5%[10 µM]
Oc1ccc(Cl)cc1-c1cc(-c2ccccc2)n[nH]1	?	15.8µM*	-15.6%	3.6%	-16.6%
O=C(NCC1CCCO1)c1nn2cccnc2c1Cl (stereo unspecified)	-5.0%	25.1µM*	5.8%	-5.8%	-22.5%[0.074 µM]
CCN(CC(=O)NCc1cccs1)C(=O)c1ccc(S(=O)(=O)N(C)C)cc1	-6.2%[46 µM]	/	-1.2%	-9.9%	-30.6%
COc1ccc(/C=C2/SC(=S)N(n3c(C)ccc3C)C2=O)cc1	16.8%	-25.7%	-4.6%[9.22 µM]	6.31µM*	27.1%
Cc1cccc(N2C(=O)CC(Sc3ccccc3C(=O)O)C2=O)c1 (stereo unspecified)	-9.7%	-11.7%	4.2%	5.01µM*	2.7%[10 µM]
CC/C=C\CC[C@H](O)C1=CCCCC1=O	/	/	/	9.7%[13.5 µM]	-20.4%[10 µM]
CCc1ccc(NS(=O)(=O)c2ccc3[nH]cc(C(=O)N(C)Cc4ccco4)c(=O)c3c2)cc1	-4.0%	-14.9%	0.1µM*	-6.2%	-7.4%
Cc1ccc(CSCC(=O)N2CCN(c3cc(Cl)ccc3C)CC2)cc1	-15.0%[46 µM]	/	/	/	/
Cc1ccc(S(=O)(=O)NCCCN2CCOCC2)cc1C	-8.4%	-7.4%	8.8%	-9.6%	-5.9%[10 µM]
SMILES	Lamin A splicing	HPGD block	HTT aggregate	ALDH1A1 block	HTT ATP protect
O=C(CCC1CCCN(C(=O)c2ccoc2)C1)NCc1ccccc1F (stereo unspecified)	5.9%[46 µM]	/	-3.6%[9.22 µM]	-5.8%	-4.1%[10 µM]
COc1ccc(OCC(O)Cn2c(N)nc3c2c(=O)[nH]c(=O)n3C)cc1 (stereo unspecified)	/	/	12.7%[9.22 µM]	/	18.2%[10 µM]
CC(C)c1cc(C(=O)NNC(=S)NCc2ccco2)c(O)c(C(C)C)c1	?	?	?	22.4µM*	38.6%[10 µM]
COc1ccc2c(c1)c1ncnc(N3CCN(Cc4ccc5c(c4)OCO5)CC3)c1n2C	-4.1%	?	?	?	?
CC(C)c1onc(C(=O)Nc2cccnc2Cl)c1[N+](=O)[O-]	?	/	0.2%	?	-8.0%
CC1CCN(c2ccc(-c3cccc(NS(=O)(=O)c4ccc(F)cc4F)c3)nn2)CC1	-17.0%[46 µM]	/	/	/	/
COc1cccc(/C=N/Nc2ccc(S(=O)(=O)O)cc2)c1O	3.0%	31.6µM*	-0.4%	10µM*	-12.1%
CCOC(=O)CCN1C(=O)[C@H]2[C@H]3[C@H](O)[C@H](O)C/C(=N/OC/C=C(\C)CCC=C(C)C)[C@H]3CC[C@@H]2C1=O	/	/	/	-4.5%[13.5 µM]	?
CCOC(=O)c1[nH]cnc1C(=O)Nc1ccccn1	-0.5%	/	0.8%	0.251µM*	-4.5%
O=C(COC(=O)c1cccs1)NCc1ccc2c(c1)OCO2	6.1%	-22.7%	-8.7%	?	-9.4%
COc1cc(/C=N/NS(=O)(=O)c2ccc(C(C)(C)C)cc2)cc([N+](=O)[O-])c1O	/	/	-3.3%[9.22 µM]	7.94µM*	-14.5%[10 µM]
CCN(CC)c1ccc(NC(=O)c2ccccc2F)cc1S(=O)(=O)Nc1ccccc1OC	-10.0%	14.1µM*	-20.8%	4.47µM*	-17.4%[10 µM]
COC(=O)N[C@@H](CCc1ccccc1)/C(C(=O)OC)=C(\C)NCc1ccccc1	/	-2.7%	/	9.3%	-4.8%
CC(=O)Nc1ccc(S(=O)(=O)NCCc2cn3ccsc3n2)cc1	-13.8%[46 µM]	/	/	/	/
Cc1ccc(S(=O)(=O)/N=C2/C=C(Sc3ncn[nH]3)C(=O)c3ccccc32)c(C)c1	?	1.41µM*	5.01µM*	12.6µM*	-19.3%[10 µM]
CN(C)S(=O)(=O)c1ccc(C(=O)NCc2ccco2)cc1	/	/	1.6%[9.22 µM]	?	6.4%[10 µM]
CCCCn1c(SCN2C(=O)c3ccccc3C2=O)nc2cc(S(N)(=O)=O)ccc21	4.3%	-14.1%	-10.3%	28.2µM*	-1.3%[10 µM]
COc1cc([C@@H]2c3cc4c(cc3C(OC3OC5COC(C)OC5C(O)C3O)C3COC(=O)[C@@H]32)OCO4)cc(OC)c1O (stereo partly specified)	/	-5.2%	/	3.5%	-53.0%[1.9 µM]
COc1ccc(COc2ccc(C3C(S(=O)(=O)c4ccccc4)CON3C)cc2OC)cc1 (stereo unspecified)	?	/	-21.7%	8.91µM*	5.6%[10 µM]
C=CCC1(c2ccccc2)Oc2ccccc2-c2nc3cc(Cl)c(Cl)cc3nc21 (stereo unspecified)	/	/	/	-4.0%[13.5 µM]	-5.2%[10 µM]
Cc1ccc2c(c1)Oc1ccc(NC(=O)CCl)cc1C(=O)N2	/	/	25.1µM*	11.2µM*	-12.1%[10 µM]
CC(C)NC(=O)C(c1ccccc1)N1Cc2ccccc2C1=O (stereo unspecified)	-7.9%[46 µM]	/	/	/	/
CCN1C(=O)CC(NCc2ccc3c(c2)OCO3)C1=O (stereo unspecified)	-3.7%	-6.8%	-5.8%	-1.7%	-17.4%
O=C1S/C(=C\c2ccc(N3CCOCC3)o2)C(=O)N1c1ccccc1	/	/	15.8µM*	0.891µM*	-16.7%

Assay outcomes: PubChem, National Center for Advancing Translational Sciences (NCATS)
